# Source: PubChem BioAssay
# Not all results are given here.
# aSyn 5UTR act: Activators working through SNCA 5'UTR binding (MLPCN). alpha-synuclein 5'UTR reporter, activators screen. activity score, % (tested at 7.5 µM), hits read low. 300,000 tested, 7.1% active. AID 1814; in the data active = activity score below about -60%
# Numbers stand for hits; i = inactive.
SMILES,aSyn 5UTR act
O=C(NCc1ccncc1)C(=O)Nc1nc2ccccc2s1,-72
CN(C)c1ccc(C(=O)OCC(=O)N2CCCCCC2)cc1,-65
O=C(CCc1ccccc1)Nc1ccc(NC(=O)c2ccco2)nc1,-70.8
COC(=O)c1cccc(C(=O)Nc2ccc(C)cc2Br)n1,-155
Cc1ccc(C)c(OCC(=O)Nc2c[nH]c(=O)[nH]c2=O)c1,i
O=C(/C=C/c1ccccc1)NCCOc1ccccc1,-64
Cc1occc1C(=O)N/N=C/C=C/c1ccc(N(C)C)cc1,-129
CCCCSc1nnc(-c2c[nH]c3ccccc23)n1C,-135
O=C(NCC1COc2ccccc2O1)c1ccc(Cl)cc1 (configuration not stated),-93
CC(C)(C)S(=O)(=O)Cc1nc(-c2ccc(Cl)c(Cl)c2)cs1,-67
CCn1cc(NC(=O)CCl)c(C)n1,-104
O=C(CSc1nc(-c2ccccc2)ns1)N1CCOCC1,-110
N#C/C(=C/c1ccc(OCc2ccccc2)cc1)C(=O)NC1CCCCC1,-121
NC(=O)c1ccsc1NC(=O)c1ccc(S(=O)(=O)N2CCCCC2)cc1,-96
COc1ccccc1Nc1ccc([N+](=O)[O-])cn1,-74
Cc1ccc(C(=O)Nc2ccc3c(c2)ncn3C)cc1,-115.0
O=C(Nc1cc(-c2ccccc2)[nH]n1)c1ccccc1F,-207
Cc1cc(C(=O)COc2cccnc2[N+](=O)[O-])c(C)n1-c1ccccc1F,i
COc1ccccc1C(=O)Nc1cccc2cccnc12,-81
CCOC(=O)c1ccc(Nc2ncnc3ccccc23)cc1,-93
COc1cc(O)oc1C=Nc1ccc(C(=O)O)cc1,-91
COc1ccc(-c2csc(NC(=O)c3ccccc3NS(=O)(=O)c3ccc(F)c(F)c3)n2)cc1,i
COc1ccc(C(=O)NNC(=S)Nc2ccccc2)cc1,-207
Fc1ccc(CSc2nnc3ccccn23)c(Cl)c1,-92
Clc1ccccc1CSc1nnc(-c2ccncc2)o1,-127.1
SMILES,aSyn 5UTR act
CCNC(=S)N/N=C/c1cn(Cc2ccccc2F)c2ccccc12,i
Cc1c(C)c2ccc(OCC(=O)Nc3cccnc3)c(C)c2oc1=O,-137
COC(=O)N/N=C/c1ccc([N+](=O)[O-])s1,-142.2
COc1ccc(Nc2sc(C(=O)Nc3cccc(Cl)c3)c(N)c2C(=O)Nc2ccccc2OC)cc1,-67
O=C(NC(=O)c1ccccc1)Nc1ccccn1,i
O=C(CCN1C(=O)/C(=C/c2ccccc2Cl)SC1=S)N1CCOCC1,-73
C(=C\c1ccccc1)/CSc1ccccn1,-186.8
COC(=O)c1cccc(NC(=O)c2cc3ccccc3o2)c1,-105
Cc1nc(COC(=O)c2c(C)nn(-c3ccccc3)c2C)cs1,-104.2
COc1ccc(OCCOc2ccccc2[N+](=O)[O-])cc1,-152.9
CCOc1ccc(OCc2ccc(C(=O)N3CCCC(C)C3)cc2)cc1 (configuration not stated),-63
COc1ccc(N=Nc2n(C)c3ccccc3[n+]2C)cc1,i
O=C(Nc1ccc(N2CCOCC2)cc1)Nc1ccc2nc(-c3ccco3)c(-c3ccco3)nc2c1,i
O=C(CNc1ccccc1OC(F)F)N1CCc2ccccc21,-289
OCC1(Cc2ccccc2)CCN(Cc2cnc(-c3ccc(Cl)cc3)nc2)CC1,-74
Cc1ccc(-c2cc(N)n(-c3ccccc3)n2)cc1,-115.2
COc1ccc(CNc2ccc([N+](=O)[O-])cn2)cc1,-137
Cc1ccc(C(=O)CC(c2cccs2)S(=O)(=O)c2ccc(C)cc2)cc1 (configuration not stated),-118
COc1ccc(OC)c(C(=O)/C=C/c2ccccc2C(F)(F)F)c1,-198
CCc1c(C)sc(NC(=S)Nc2nc(C)cc(C)n2)c1C(=O)OC,-98
Cc1cc2ncc(-c3ncc(C(F)(F)F)cc3Cl)cn2n1,i
CSc1nnc2c(n1)c(C)nn2-c1ccc(C)cc1,-180
C=CCN1c2ccccc2[C@]23C[C@@H](C(=O)OC)N(C(=O)c4cc(C)oc4C)C2=NC(C(=O)OC)=C(C(=O)OC)[C@H]13,-62
Nc1c(-c2cccs2)cnc2c(-c3ccc(F)cc3)cnn12,-164.6
O=C(Nc1ccc(-c2ccc(N3CCCCC3)nn2)cc1)c1ccco1,-131
SMILES,aSyn 5UTR act
Cc1ccc(-n2nc3c(N4CCC(C(=O)NCCc5cccs5)CC4)nnc(C)c3c2C)cc1,i
Cc1ccc(-c2cc3nc(C)cc(NCc4ccco4)n3n2)cc1,-157
O=C(Nc1ccc(NC(=O)c2cccnc2Cl)cc1)c1cccc(Cl)c1,-102
N#Cc1ccc(C(=O)NC2CCCCCCC2)cc1,-132
O=C(/C=C/c1ccc2c(c1)OCCO2)c1ccccc1,-136.6
CCc1ccc(/C=N/N2CCN(c3ccccn3)CC2)cc1,-107.7
O=c1cc(N2CCN(c3ccc(F)cc3)CC2)[nH]c(=O)n1C1CCCCC1,-107
O=C(NCCc1ccccc1)c1cnc2n(c1=O)CCS2,-80
COCC1CCCN(C(=O)c2ccc3nc(Cc4cccc(Cl)c4)oc3c2)C1 (configuration not stated),-77
O=C(Nc1nnc(-c2ccc3c(c2)CCCC3)o1)C1CCCCC1,-84
Cc1cc(C)cc(Oc2ncnc3c2ncn3Cc2c(Cl)cccc2Cl)c1,i
c1ccc(CCNCC2COc3ccccc3O2)cc1 (configuration not stated),-64
CCCC(=O)Nc1ccc(NC(=O)c2ccco2)cn1,-93
COc1ccc(C(=O)NCC(=O)c2ccccc2)cc1,-101.7
COc1ccc(-c2cn3ccccc3n2)cc1[N+](=O)[O-],-162
Cc1[nH]c2ccccc2c1N=Nc1ccccc1C(=O)O,-70
Cc1c(C(=O)NCc2ccccn2)oc2ccccc12,-138
O=C(N/N=C/c1ccc2c(c1)OCO2)c1cccs1,-135
O=[N+]([O-])c1cccc(/C=C/c2ccc3cccc(O)c3n2)c1,-82
CC(=O)c1sc(NC(=O)c2ccc(C(C)(C)C)cc2)nc1C,-107.2
CCN(CC)S(=O)(=O)c1cc(C(=O)Oc2cccc(-c3cnc4ccccc4n3)c2)ccc1OC,-171
COc1cccc(CN2C(=O)C3(C(C#N)=C(N)OC4=C3C(=O)CCC4)c3ccccc32)c1 (configuration not stated),i
CC(=O)c1ccccc1OCCOCCOCCOc1ccccc1C(C)=O,i
Cc1ccccc1Cn1cc(NC(=O)c2cc(-c3ccco3)on2)cn1,-76
NC(=O)C1=C[C@H](c2ccccc2)C[C@H](OCc2ccc(CO)cc2)O1,-67
SMILES,aSyn 5UTR act
O=C(CCl)Nc1cccc(S(=O)(=O)N2CCCCCC2)c1,-92
CCOC(=O)/C(C#N)=C/Nc1ccccc1OC,-122
CCOC(=O)N1CCN(C(=O)CSCC(=O)Nc2nc(-c3ccc(Cl)s3)cs2)CC1,-85.3
O=C(Nc1ccc2oc(=O)ccc2c1)c1ccco1,-74.7
NC(=O)c1ccc(CSc2nc3ccccc3s2)cc1,-101
COc1ccc(Nc2nc(-c3c[nH]c4ccccc34)cs2)cc1,-255.3
O=C(Nc1cccc(OC(=O)c2ccc(Br)o2)c1)c1ccccc1,-66
Cc1ccc2cc(/C=C/C(=O)c3ccco3)c(Cl)nc2c1,-121
CC1=Nc2ccccc2N=C(N)C1c1ccccc1 (configuration not stated),-123.9
Cc1cc(C)c2c(N)c(C(=O)NNC(=O)c3ccccc3)sc2n1,-108
Cn1ccnc1SCC(=O)Nc1ccc2c(c1)OCO2,-107
COc1ccc(-c2cnc3c(-c4ccc(F)cc4)cnn3c2N)cc1,-241
Cc1ccc(S(=O)(=O)Nc2cc(-c3nn(C)c(=O)c4ccccc34)ccc2N2CCOCC2)cc1,i
Nc1cccc(-c2cnc3ccccc3n2)c1,-99
